# Screening data from PubChem.
# DRD3 agonist = agonists of human D3 dopamine receptor; D3R DiscoveRx beta-arrestin cells, luminescence, 90 min; AID 652048; P35462; hit rate 0.58% among 410,000; max activation, %; in the data active = max activation above about 30%; note: 0% is about no effect
#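 Cells at 1500/well, incubated overnight, then treated with pinned compounds (dopamine as control) for 90 min at 37 degrees C. DiscoveRx reagent added for 30 - 60 minutes at room temperature; luminescence read.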
# D3 antag = blocks the human D3 dopamine receptor. hit rate 2.5% among 360,000. P35462. max response, negative = inhibition, %. D3R cells, DiscoveRx beta-arrestin luminescence, antagonist mode; hits give low values; in the data active = max response below about -50%; note: % is set by controls: 0 for no effect and ±100 for the full control effect
#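 Cells expressing the human receptor were seeded at 1500 cells/well, incubated overnight at 37 degrees C in 5% CO2, then exposed to library compounds with dopamine controls for 90 minutes at 37 degrees C before luminescent detection.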
# D1 antag = human D1 dopamine receptor antagonism. activity change, negative = inhibition, % at 10 µM. AID 504652. HEK293 TREx D1 cells, calcium flux, dopamine EC80; hits give low values. hit rate 3.2% among 360,000; in the data active = activity change below about -30%; note: % is set by controls: 0 for no effect and ±100 for the full control effect
# Target sequence (P21728 whole entry, looked up): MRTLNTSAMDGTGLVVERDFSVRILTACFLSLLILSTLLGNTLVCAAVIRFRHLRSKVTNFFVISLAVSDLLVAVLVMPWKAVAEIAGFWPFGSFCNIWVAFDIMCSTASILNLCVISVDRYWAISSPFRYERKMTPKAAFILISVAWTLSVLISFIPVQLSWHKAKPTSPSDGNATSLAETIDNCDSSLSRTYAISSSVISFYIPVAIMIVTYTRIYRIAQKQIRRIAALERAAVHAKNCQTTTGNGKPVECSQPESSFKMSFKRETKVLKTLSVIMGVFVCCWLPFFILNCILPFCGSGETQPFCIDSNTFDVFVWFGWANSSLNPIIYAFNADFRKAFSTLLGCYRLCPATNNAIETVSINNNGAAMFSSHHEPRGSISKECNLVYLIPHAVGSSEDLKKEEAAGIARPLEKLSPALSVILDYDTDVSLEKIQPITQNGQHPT
#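 Using tetracycline-induced force-coupled D1 Hek293 cells and a calcium dye, signals were followed for 180 s after compound, then for 180 s after EC80 dopamine, to detect inhibitors.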
# D1 agonist = human D1 receptor agonism; AID 504660; activation, % at 2 µM; hit rate 1% among 360,000; HEK293 T-REx D1 cells, calcium flux, agonist mode; in the data active = activation above about 30%; note: 0% is about no effect
#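 Inducible HEK293 T-REx D1 cells, force-coupled to calcium signalling, were plated at 4000 cells/well with tetracycline and held overnight at 30 C. After no-wash calcium dye loading, compound-evoked calcium rise over 180 s flagged agonists.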
# D1 PAM = human D1 dopamine receptor positive modulation; HEK293 TREx D1 cells, calcium flux, dopamine EC20 potentiation; potentiation, % at 10 µM; hit rate 0.036% among 360,000; in the data active = potentiation above about 30%; note: 0% is about no effect
# An asterisk follows results filed as active; ? = inconclusive; . = no result shown. A selection: hits, their analogues and other compounds. The true share with any hit is near 6%.
SMILES,DRD3 agonist,D3 antag,D1 antag,D1 agonist,D1 PAM
CC1CCCN(CCSc2ccc(Cl)cc2)C1 (centres undefined),-13,?,2,0,-2
Cc1ccc(-n2nc(CO)c(C(=O)NCc3cccnc3)n2)cc1C,-32,.,-25,0,-3
COc1ccc(-c2noc(N3CCC(C(=O)Nc4ccccc4F)CC3)n2)cc1,1,1,1,-1,-10
COc1cccc(CNCc2c(C(=O)O)c(C)n(Cc3ccc(F)cc3Cl)c2C)c1OC,-7,.,-2,2,0
Cc1ccc(C(=O)NCC(=O)N2CCC(Cc3ccccc3)CC2)cc1,2,6,-36*,9,-2
O=C(CCC(=O)OCC(F)(F)C(F)F)Nc1ccc(Cl)cc1,1,23,17,3,0
C=C(C)COc1ccc(C2NC(=O)c3ccccc3O2)cc1OCC (centres undefined),21,7,-49*,4,-13
C=CCNCCOCCOc1ccc(C)cc1Br,-8,?,18,13,-4
O=C(/C=C/c1cccc([N+](=O)[O-])c1)Nc1cccc(NC(=O)c2ccco2)c1,5,43,-1,0,1
O=C(COC(=O)C1C2CC3OC(=O)C1C3C2)Nc1ccc(Br)cc1 (centres undefined),-9,21,7,33*,.
COc1ccc(C(=O)N2CCCC(C)(C(=O)NS(=O)(=O)C3CC3)C2)cc1 (centres undefined),-13,-53*,.,.,.
COc1cc(/C=C(\C#N)c2ccccn2)ccc1OCc1ccccc1Cl,-23,-23,13,10,1
COc1ccc(N2CCN(CCCNC(=O)c3nnc(Cc4ccccc4Cl)o3)CC2)cc1,3,.,-5,5,-3
Cc1ccc(OCC(=O)Nc2ccc(S(=O)(=O)Nc3ncccn3)cc2)c(C(C)(C)C)c1,-4,.,-31*,-3,2
Cn1cc(C2=C(c3ccc(Cl)cc3Cl)C(=O)NC2=O)c2ccccc21,0,-8,23,145*,2
Cc1cccnc1C(NC(=O)C1CCN(CCCOc2ccccc2)CC1)c1ccc(F)cc1 (centres undefined),-27,-105*,.,.,.
COc1ccc(NC(=O)c2ccc3[nH]c(C)c(C)c3c2)c(OC)c1,-17,-53*,-10,5,-6
COc1ccc(NC(=O)NC2(C(=O)N3CCN4CCCC4C3)CCCCC2)cc1 (centres undefined),31*,1,3,3,-5
N#Cc1nc(COc2ccc(-c3ccccc3)cc2)oc1NCCCN1CCOCC1,-3,18,-30,30,-10
CC(C)NC1CCC(Nc2ccnc3cc(Cl)ccc23)CC1 (centres undefined),-3,-3,.,.,.
CCN1CCN(Cc2cccc(Oc3ccccc3)c2)CC1,-28,-52*,-2,8,-3
CN(C)CCCN1c2ccccc2Sc2ccc(C(F)(F)F)cc21,-86,-97*,-79*,55*,-5
OCCC1CN(Cc2ccccc2O)CCN1CCCc1ccccc1 (centres undefined),-6,-75*,20,1,-8
CCCCCCCCCn1c2c(c(=N)c3c1CCC3)CCC2,-3,-56*,21,-2,-1
CC(Oc1ccc2c3c(c(=O)oc2c1)CCC3)C(=O)NCC1CCC(C(=O)O)CC1 (centres undefined),43*,225,9,0,-3
SMILES,DRD3 agonist,D3 antag,D1 antag,D1 agonist,D1 PAM
COc1ccc(NCc2cc3cc4c(cc3n(CC(=O)Nc3cc(C)ccc3C)c2=O)OCCO4)cc1,-2,.,5,3,-1
O=C(CCc1nc(-c2ccccc2F)no1)NC1CCN(Cc2ccccc2)CC1,-1,-51*,-30*,31*,-6
Cc1ccc(S(=O)(=O)Nc2ccc(C(=O)N3CCCC3)cc2)cc1,1,-2,-5,6,-5
Cc1ccc(C(=O)N2c3ccc(C)cc3C(C)(c3ccccc3)CC2(C)C)cc1 (centres undefined),2,.,7,-1,1
O=C(NC1CCN(Cc2ccc(Cl)c(Cl)c2)CC1)c1ccccc1,-21,-99*,-33*,6,-6
CCOc1ccc(NC(=O)c2ccc(-c3nc(COc4ccccc4)c(C)o3)cc2)cc1,-4,.,7,-1,2
Brc1ccc(CNCCCSc2ncccn2)cc1,-18,-77*,1,10,-4
COc1cccc(NC(=O)Cn2nc(C)c3c(C)n(-c4ccccc4)nc3c2=O)c1,6,.,0,2,-6
O=c1c2c3c(sc2nc2n1CCC2)CCC3,-1,-52*,2,6,-1
